These results are taken from PubChem BioAssay AID1851 (National Center for Advancing Translational Sciences (NCATS), 2009).

Several values for one entry are separate records, joined by “and”; a condition that tells them apart may be missing. Equal entries are not always repeated. Screen size: about 16,000 compounds; about 2,600 (16%) were called active. Inconclusive results (about 20%) are left out. The call rests on the fitted dose curve; in most records, active means well fitted curve in the direction sought with a large enough effect; inconclusive means small, poorly fitted or top-dose-only effect, or effect the other way; inactive means no such curve, though single readings can be large or run the other way. The entries come from a sample that favours actives as a whole.
On the % scale 0 is the no-effect control and ±100 the full control effect.

In the assay the target is Cytochrome P450 2D6 (Homo sapiens) (UniProt P10635). Description: Cytochrome panel assay with activity outcomes. The following applies: recombinant CYP, pro-luciferin dealkylation, luminescence, p450-cyp2d6; series mostly up to 57.1 µM. The method, then: The P450 gene superfamily is involved in the metabolism and clearance of xenobiotics. This assay used various human CYP P450 isozymes to measure the dealkylation of various pro-luciferin substrates to luciferin. The luciferin is then measured by luminescence after the addition of a luciferase detection reagent. Pro-luciferin substrate concentration in the assay was equal to its KM for its CYP P450 isozyme. Inhibitors and some substrates limit the production of luciferin, and decrease measured luminescence.
Sequence of Cytochrome P450 2D6 (Homo sapiens) (P10635 whole entry, looked up): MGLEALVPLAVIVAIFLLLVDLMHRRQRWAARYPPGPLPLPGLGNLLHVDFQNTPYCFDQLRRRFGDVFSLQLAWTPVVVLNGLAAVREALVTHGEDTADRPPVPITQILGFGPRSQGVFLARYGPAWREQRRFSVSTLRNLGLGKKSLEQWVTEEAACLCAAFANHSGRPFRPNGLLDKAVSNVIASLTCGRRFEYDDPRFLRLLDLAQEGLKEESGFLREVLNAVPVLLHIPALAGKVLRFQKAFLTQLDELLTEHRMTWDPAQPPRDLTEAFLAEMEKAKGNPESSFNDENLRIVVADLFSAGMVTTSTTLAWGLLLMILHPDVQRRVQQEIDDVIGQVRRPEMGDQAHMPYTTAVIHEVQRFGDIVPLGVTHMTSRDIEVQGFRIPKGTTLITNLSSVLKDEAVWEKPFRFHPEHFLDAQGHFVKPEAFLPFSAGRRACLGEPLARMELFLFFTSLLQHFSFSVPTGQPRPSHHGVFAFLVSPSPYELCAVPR
NCGC Assay Protocol Summary:
1, Reagent, 2 uL, Isozyme and Pro-Luciferin
2, Library compounds, 23 nl, 40 uM to 0.24 nM dilution series
3, Controls, 23 nl, Isozyme specific inhibitor
4, Reagent, 2 uL, NADPH regeneration solution
5, Incubation time, 60 min, Isozyme specific temperature
6, Reagent, 4ul, Detection reagent
7, Incubation time, 20 min, Isozyme specific temperature
8, Detection, 1 sec, ViewLux luminescent read
The luciferase-based P450-GloTM Screening Systems were obtained from Promega (Madison, WI) for CYP 1A2 (V9770), CYP 2C9 (V9790), CYP2 C19 (V9880), CYP 2D6 (V9890), and CYP 3A4 Luciferin-PPXE (V9910) and were adapted for 1,536-well microplates and an automated protocol. The control compounds furafylline for 1A2 (F124), sulfaphenazole for CYP 2C9 (S0758), ketoconazole for CYP 2C19 (K1003), quinidine for 2D6 (Q3625), and ketoconazole for 3A4 (K1003) were purchased from Sigma Aldrich (St. Louis, MO). Recombinant P450 enzymes were obtained from baculovirus constructs expressed in insect cells (BD/Gentest).
Medium-binding white solid Kalypsys plates used. Mixtures kept on ice. 1A2: 10 nM 1A2, 100 uM Luc-ME, 100 mM KPO4; 2C9: 10 nM 2C9, 100 uM Luc-H, 25 mM KPO4; 2C19: 5 nM 2C19, 10 uM Luc-H EGE, 50 mM KPO4; 2D6: 5 nM 2D6, 30 uM Luc-ME EGE, 100 mM KPO4; 3A4: 10 nM, 25 uM Luc-PPXE. All amounts are reflected in their final concentration, working concentration is 2x.
NADPH regeneration solution: 1.3 mM NADP+, 3.3 mM glucose-6-phosphate, 3.3 mM MgCl2, 0.4 U/mL glucose-6-phosphate dehydrogenase for all isozymes, 200 mM KPO4 for 3A4. Mixture prepared at RT but kept on ice during automated run.
RT incubation in auxilliary plate hotel for 1A2, 2D6, and 3A4; 37C for 2C9 and 2C19.
Keywords: P450, CYP1A2, CYP2C19, CYP2C9, CYP2D6, CYP3A4, Luciferase, MLSMR, MLSCN, NIH Roadmap, qHTS, NCGC
Consider `c1ccc2c(c1)Sc1ccccc1N2C[C@H]1CN2CCC1CC2`, for which the AC50 (as a rule, the midpoint of the concentration-response curve, whichever way the signal moves) was 0.398 µM (active). For `COC(=O)[C@H]1[C@H](c2ccccc2)C(=O)[C@@]2(O)c3ccccc3O[C@@]12c1ccccc1`, the activity, negative = inhibition was 1.53% [at 11.4 µM] (inactive). As for `COc1cc(C[C@H](C)N)c(OC)cc1I`, the AC50 was 25.1 µM (active). Same read-out and setting: then `COc1ccc(-n2nc(C(F)(F)F)cc2-c2ccc(Cl)cc2)cc1`, with “inactive”; and `COC[C@H]1OC(=O)c2coc3c2[C@@]1(C)C1=C(C3=O)[C@H]2CCC(=O)[C@@]2(C)C[C@H]1OC(C)=O`, with “inactive”.

`O=C(O)/C=C(\CC(=O)O)C(=O)O`: the activity, negative = inhibition was -1.58% [at 11.4 µM] (inactive). Consider `CCN(CC)c1ccc(/C=C2/C(=O)NC(=O)N(CC3CCCO3)C2=O)cc1` (centres undefined), for which the AC50 entry is “inactive”. The same measure, in the same setting: then `CC(C)[C@@]1(NC(=O)[C@@H]2C[C@H]3c4cccc5[nH]cc(c45)C[C@@H]3N(C)C2)O[C@]2(O)[C@H]3CCCN3C(=O)[C@H](Cc3ccccc3)N2C1=O`, with “inactive”; and `c1cc(CN2CCC3(CCNCC3)CC2)ccn1`, with “inactive”. Take `COc1ccc2cc1Oc1ccc(cc1)C[C@H]1c3cc(c(OC)cc3CCN1C)Oc1c(OC)c(OC)cc3c1[C@@H](C2)N(C)CC3`: the activity, negative = inhibition was -16.9% [at 11.4 µM] (inactive).

With `Cc1nc2ccccc2c(=O)n1-n1cnnc1`, the AC50 entry was “inactive”. The same measure, in the same setting: then `O=C(Cc1ccc(Cl)c(Cl)c1)N1CCCC[C@H]1CN1CCCC1`, with 7.94 µM (active) and 2.51 µM (active); and `CC[C@]1([C@H]2O[C@@H]([C@@H]3O[C@](O)(CO)[C@@H](C)C[C@H]3C)C[C@H]2C)CC[C@@H]([C@]2(C)CC[C@@]3(C[C@@H](O)[C@@H](C)[C@@H]([C@H](C)[C@H](OC)[C@H](C)C(=O)O)O3)O2)O1`, with “inactive”; and `CS(=O)(=O)Nc1ccc(Cc2noc(-c3ccc4[nH]cc(CCN)c4c3)n2)cc1`, with 0.126 µM (active). `CN1C(=O)CCS(=O)(=O)[C@H]1c1ccc(Cl)cc1`: the AC50 result was “inactive”. In the case of `CN(C(=O)Cc1ccccc1)[C@H](CN1CCCC1)c1ccccc1`, the concentration at half-maximal activity (AC50) is 3.16 µM (active). As to `O=C1NCN(c2ccccc2)C12CCN(CCCOc1ccc(F)cc1)CC2`, the concentration at half-maximal activity (AC50) was 0.158 µM (active). As for `NNC(N)=O`, the AC50 entry was “inactive”. On the same count and under the same terms, then `O=c1[nH]oc2c1CCNC2`, with “inactive”.

For the compound `c1ccc(N2CC3(CCNCC3)C2)cc1`, the AC50 entry was “inactive”. The same measure, in the same setting: then `CN(C)c1ccc(NC(=O)CN2C(=O)CN=C(c3ccccc3)c3ccccc32)cc1`, with “inactive”; and `COc1cc(OC)c(/C=C2/C(=O)Nc3ccccc32)c(OC)c1`, with “inactive”; and `CCCN(CCC)CCc1cccc2c1CC(=O)N2`, with 3.16 µM (active). The same measure, in the same setting: then `CC[C@H](CO)NC(=O)[C@@H]1C=C2c3cccc4c3c(cn4C)C[C@@H]2N(C)C1`, with 39.8 µM (active); and `C[C@@H]1[C@@H]2Cc3ccc(O)cc3[C@@]1(C)CCN2CC1CC1`, with 31.6 µM (active); and `O=C(c1cc(-c2ccccc2)nc2ccccc12)N1CCC2(CC1)OCCO2`, with “inactive”. Consider `CC(C)(C)C(=O)CP(=O)(O)O`, for which the activity, negative = inhibition was -2.59% [at 11.4 µM] (inactive). Still for that read-out and setting: in the case of `CC[C@@](O)(C(=O)O)c1cc2n(c(=O)c1CO)Cc1cc3ccccc3nc1-2` it was 10.4% [at 11.4 µM] (inactive); in that of `O=C(c1ccccc1)[C@H]1[C@H](c2ccccc2[N+](=O)[O-])N1C1CCCCC1` (some centres undefined), -1.09% [at 11.4 µM] (inactive). As to `CC(=O)[C@]1(O)CC[C@@H]2[C@H]3C[C@@H](C)C4=CC(=O)CC[C@@]4(C)[C@H]3[C@@H](O)C[C@]21C`, the activity, negative = inhibition is 1.26% [at 11.4 µM] (inactive).

Consider `C[C@H](CC(C#N)(c1ccccc1)c1ccccc1)N1CCCCC1`, for which the AC50 is 2.51 µM (active). Consider `CC(C)N(CC[C@@](C(N)=O)(c1ccccc1)c1ccccn1)C(C)C`, for which the AC50 entry is “inactive”.

Take `C[N+]1(C)CCN(c2ccccc2)CC1`: the AC50 entry was “inactive”. The same measure, in the same setting: in the case of `C[C@]12N[C@H](Cc3ccccc31)c1ccccc12` it was “inactive”; in that of `Cc1ccccc1OCCN=Cc1c(O)n(C)c(=O)n(C)c1=O`, “inactive”. Same read-out and setting: in the case of `O=c1[nH]c(=O)n(CCc2ccc(F)cc2)c(O)c1C=NCCCN1CCOCC1` it was “inactive”; in that of `O=C(Oc1ccccc1)N1CCC2(CC1)CN(C(c1ccccc1)c1ccccc1)C2`, 7.94 µM (active). On to `O=C(O)[C@@H]1C[C@H]1[C@@H](NP(=O)(c1ccccc1)c1ccccc1)c1ccccc1`, for which the AC50 entry is “inactive”. Still for that read-out and setting: then `N#CC(=C(/N)Sc1ccccc1N)/C(C#N)=C(/N)Sc1ccccc1N`, with 0.02 µM (active); and `COc1ccn(C)c(=O)c1C#N`, with “inactive”. On the same count and under the same terms, then `C[N+](C)(C)CCCCCC[N+](C)(C)C`, with “inactive”; and `CCC1(C)CC(=O)NC(=O)C1`, with “inactive”. Same read-out and setting: then `CCN(CC)C(=O)N[C@@H]1C[C@H]2c3cccc4[nH]cc(c34)C[C@@H]2N(C)C1`, with 15.8 nM (active) and 10 nM (active); and `Clc1ccccc1-c1cncnc1NCCc1cnc[nH]1`, with 3.98 µM (active).
